Compounds without any hit were thinned out: in the full panel of roughly 83,000, 20% have a hit.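 A percent growth of 40 corresponds to 60% growth inhibition; 0 means no net growth; -100 means all cells died. Active threshold: below 10.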 Activity calls are given as the source filed them.
system: HL-60(TB) leukemia; assay: NCI-60 one-dose screen, 48 h (100 = growth as untreated, 0 = no growth, -100 = all killed); details: 10 µM unless noted

Row | Compound | growth
1 | Cc1cccc(NC(=O)c2sc3nc4c(cc3c2N)CCC4)c1C | 8.43% (active)
2 | O=C(Cn1cc(CSc2nc3ccccc3o2)nn1)Nc1ccc([N+](=O)[O-])cc1 | 98.2% (inactive)
3 | COc1ccc(Oc2nc(NC3CCCC3)nc(Sc3ccc(OC)cc3)n2)cc1 | 48.3% (inactive)
4 | CCCCN(CCCC)CCCn1c(-c2ccccc2)ccc1-c1ccccc1 | 61.6% (inactive)
5 | CCOC(=N)c1ccc(C(=N)OCC)cc1 | 101% (inactive)
6 | CC(=O)C1CCC2C3CC(F)C4=CC(=O)CCC4(C)C3C(O)CC12C (stereo not given) | 94.2% (inactive)
7 | CN1C(=O)N(C)C2C1NN=c1s/c(=C\c3ccc(Cl)cc3Cl)c(=O)n12 (stereo not given) | -26.9% (active)
8 | COC(=O)c1cc(O)c2cc3c(cc2c1-c1cc(OC)c(OC)c(OC)c1)OCO3 | 5.92% (active)
9 | CCc1nnc(CNc2ccc(Cl)cc2)o1 | 92% (inactive)
10 | NC1(C(=O)O)CSSC1 | 4.59% (active)
11 | O=C(/C=C/c1ccccn1)c1ccccc1O | 13.1% (inactive)
12 | Cc1cc2c(c(C)c1Cl)C(=O)/C(=C/c1ccco1)O2 | 97.5% (inactive)
13 | NC(=O)C1CCCN(Cc2c[nH]c3ccccc23)C1 (stereo not given) | 102% (inactive)
14 | O=c1[nH]c(=O)n(C2C[C@H](O)[C@@H](CO)O2)cc1C(F)(F)F (stereo not given in full) | 85.8% (inactive)
15 | C=CC(=O)Nc1cccc(Nc2nc(Nc3ccc(N4CCN(C(C)=O)CC4)cc3OC)ncc2C(F)(F)F)c1 | -25.2% (active)
16 | CCCCCCC12CCC(=O)N1CCc1cncn12 (stereo not given) | 85.4% (inactive)
17 | c1ccc(Cc2cccc[n+]2C(c2ccccc2)c2ccccc2)cc1 | 4.63% (active)
18 | Cc1ccccc1NS(=O)(=O)c1cccc(C(=O)Nc2ccc(Br)cc2)c1 | 27.6% [25 µM] (inactive)
19 | COc1ccc(C(=O)N2c3ccccc3Sc3ccccc32)c(OC)c1 | 0.583% (active)
20 | O=C1C=CC(=O)N1c1cc(Cl)c(Cl)cc1Cl | 80.4% (inactive)

Row | Compound | growth
21 | O=C(Nc1ncc(Cc2ccccc2)s1)c1ccc2c(c1)OCCO2 | -48.6% (active)
22 | O=C(CC1Sc2ccccc2NC1=O)NNc1cccc(Cl)c1Cl (stereo not given) | 9.18% (active)
23 | COc1cccc(-c2nc3occn3c2-c2ccnc(NCCCNS(=O)(=O)c3ccc(C(F)(F)F)cc3)n2)c1 | 116% (inactive)
24 | CCCCN(CCCC)C(=O)[C@H](CC)[C@@H]1CC[C@@H](C)[C@@H]([C@H](C)[C@@H](O)[C@@H](C)C(=O)[C@H](CC)C2O[C@]3(C=C[C@@H](O)[C@]4(CC[C@@](C)([C@H]5CC[C@](O)(CC)[C@H](C)O5)O4)O3)[C@H](C)C[C@@H]2C)O1 (stereo not given in full) | -40.8% (active)
25 | C[n+]1cccc(NC(=O)c2ccc3ccc4ccc(C(=O)Nc5ccc[n+](C)c5)nc4c3n2)c1 | 61.4% (inactive)
26 | C=C(C)[C@@H]1C/C=C(/C=O)CC[C@@H]2O[C@@]2(C)CC/C=C(\C)CC1 | 162% (inactive)
27 | Cc1[nH]nc2ccc3nc(-c4ccc5[nH]ncc5c4)c4c(c3c12)CCCC4 | -15.5% (active)
28 | CCN(CC)CCNc1ccc(N=Nc2cnc3ccccc3c2)c2ccccc12 | -72.2% (active)
29 | CC(=O)Oc1c(C)c(OC(C)=O)c2c(c1C(C)=O)OC1CC(=O)C(C(C)=O)=C(O)C21C (stereo not given) | 79.4% (inactive)
30 | Cc1c(-c2cnc3ccc(Cl)cc3c2C(=O)O)nnn1-c1ccc(Cl)cc1 | 96.2% (inactive)
31 | CS(=O)(=O)c1nccc(-c2c(-c3cccc(OCc4ccc(F)cc4)c3)nc3sccn23)n1 | 43.7% (inactive)
32 | CC(=O)Oc1cc2ccccc2cc1C(C)C | 103% (inactive)
33 | CC1(C)N=C(N)N=C(N)N1c1ccc(Cl)cc1 | 51.6% (inactive)
34 | COc1ccc(CCN2CCC(CN(C)Cc3cnn(-c4ccccc4)c3)CC2)cc1 | 6.41% (active)
35 | O=S(=O)(NCCNc1nccc(-c2c(-c3ccccc3)nc3sccn23)n1)c1ccc(O)cc1 | 68% (inactive)
36 | C=CCn1c(SCC(=O)Nc2ccc(C(=O)/C=C/c3ccc(Cl)cc3)cc2)nnc1-c1cc(OC)c(OC)c(OC)c1 | 97.7% (inactive)
37 | CCCCCCCCCCCCOB(OCCCCCCCCCCCC)OCCCCCCCCCCCC | 107% (inactive)
38 | Cc1cc(C)c(-c2cc(O)c(-c3c(C)cc(C)cc3C)cc2O)c(C)c1 | -24.4% (active)
39 | COc1cc(/C=C/C(=O)N2CCN(C(=O)/C=C/c3cc(OC)c(OC)c(OC)c3)CC2)cc(OC)c1OC | 91.7% (inactive)
40 | CCCCCCCc1n(Cc2ccc3ccccc3c2)c2ccccc2[n+]1Cc1ccc2ccccc2c1 | -63.7% (active)
